{
  "source": "PubChem BioAssay AID1625",
  "about": "(Sanford-Burnham Center for Chemical Genomics, 2009)",
  "note": "The campaign covered roughly 190,000 compounds. About 570 (0.3%) were called active.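 How the source made its calls: active means z-score above 3 at 5 µM with at least 500 cells counted in the well; inconclusive means wells under 500 cells, flagged as cytotoxic or low count; inactive means the rest.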 The sample as a whole holds a higher share of actives than the screen did.",
  "data": [
    {"assay": "insulin promoter activators in MIN6 cells, imaging, high-content screening, mouse beta cells (AID 1625);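 on cell count: total cells summed across four imaged fields per well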", "details": "MIN6 insulin promoter-GFP reporter, at 5 µM; cell count: measured here: cytotoxicity, nuclei count; z-score: stronger effect = higher value", "units": {"cell count": "cells"}, "values": [
      {"smiles": "CC(=O)N1N=C(c2ccncc2)OC1(Cc1ccccc1)Cc1ccccc1", "cell count": 1090, "z-score": "0.04 (inactive)"},
      {"smiles": "COc1ccc(-n2c(SCC(=O)OC(C)C)nnc2-c2ccccn2)cc1", "cell count": 1260, "z-score": "0.29 (inactive)"},
      {"smiles": "c1ccc(Nc2nc(N3CCOCC3)c3ccccc3n2)cc1", "cell count": 637, "z-score": "-1.26 (inactive)"},
      {"smiles": "NS(=O)(=O)c1ccc(NC(=O)COC(=O)c2cc3ccccc3oc2=O)cc1", "cell count": 1430, "z-score": "0.45 (inactive)"},
      {"smiles": "CCCCSc1nnc2c(n1)OC=Nc1ccccc1-2", "cell count": 1140, "z-score": "-0.42 (inactive)"},
      {"smiles": "O=C(CNC(=O)c1ccccc1)NCC(=O)OCC(=O)c1ccccc1", "cell count": 1240, "z-score": "-0.32 (inactive)"},
      {"smiles": "O=S(=O)(NCCc1csc(-c2ccccc2)n1)c1cccnc1", "cell count": 1020, "z-score": "0.1 (inactive)"},
      {"smiles": "CCc1cc(C(=O)OC)c(NC(=O)CC2Sc3ccc(C(F)(F)F)cc3NC2=O)s1", "note": "(configuration not stated)", "cell count": 1330, "z-score": "3.33 (active)"},
      {"smiles": "Cc1cccc(-n2c(C)cc(/C=N/NC(N)=S)c2C)c1", "cell count": 1370, "z-score": "0.39 (inactive)"},
      {"smiles": "Cc1[nH]n(-c2ccc([N+](=O)[O-])cc2)c(=O)c1C=NCCN1CCN(C(=O)c2ccccc2F)CC1", "cell count": 1450, "z-score": "4.48 (active)"},
      {"smiles": "CC(C)CCN1CCN(C/C=C/c2ccco2)CC1CCO", "note": "(configuration not stated)", "cell count": 1410, "z-score": "1.56 (inactive)"},
      {"smiles": "COc1ccc(-c2[nH]ncc2CN(Cc2nccn2C)C(C)C)cc1F", "cell count": 1490, "z-score": "-1.07 (inactive)"},
      {"smiles": "CN(c1ccccc1)c1ccc(/C=c2\\s/c(=C(/C#N)C(=O)C(C)(C)C)n(Cc3ccco3)c2=O)cc1", "cell count": 1460, "z-score": "12.8 (active)"},
      {"smiles": "CC(C)OP(=O)(OC(C)C)C(Nc1ccccc1)c1cccc([N+](=O)[O-])c1", "note": "(configuration not stated)", "cell count": 992, "z-score": "-0.35 (inactive)"},
      {"smiles": "O=S(=O)(c1ccc(Cl)cc1)N1CCCN(c2ccc(C(F)(F)F)cn2)CC1", "cell count": 1100, "z-score": "-0.98 (inactive)"},
      {"smiles": "O=C(COC(=O)C1CCCCC1)Nc1ccc([N+](=O)[O-])cc1", "cell count": 1220, "z-score": "-0.06 (inactive)"},
      {"smiles": "CCc1nnc(NC(=O)CCC(=O)O)s1", "cell count": 879, "z-score": "-0.23 (inactive)"},
      {"smiles": "O=C(Nc1nnc(Cc2ccccc2)s1)c1cnccn1", "cell count": 1430, "z-score": "0.26 (inactive)"},
      {"smiles": "CCN(CC(=O)Nc1cccc(S(N)(=O)=O)c1)Cc1nc2ccccc2c(=O)[nH]1", "cell count": 1090, "z-score": "0.21 (inactive)"},
      {"smiles": "COc1ccc(NC(=O)CCN2C(=O)/C(=C/c3ccc4c(c3)OCO4)SC2=S)cc1", "cell count": 965, "z-score": "-0.34 (inactive)"},
      {"smiles": "CCOc1ccc(C2C(C(=O)O)c3ccccc3C(=O)N2CCN2CCOCC2)cc1", "note": "(configuration not stated)", "cell count": 1350, "z-score": "4.94 (active)"},
      {"smiles": "CN(C)S(=O)(=O)c1cccc(-c2nn(-c3ccccc3)cc2/C=C2\\SC(=S)N(CC(=O)O)C2=O)c1", "cell count": 1060, "z-score": "-0.06 (inactive)"},
      {"smiles": "O=C(NCCCN1CCCCCC1)C1CC(=O)N(C2CCCC2)C1", "note": "(configuration not stated)", "cell count": 1560, "z-score": "4.02 (active)"},
      {"smiles": "CCOc1ccc(OCC)c(-c2c(=O)n(OCc3ccc(Cl)cc3)c3ccccc3[n+]2[O-])c1", "cell count": 1410, "z-score": "3.34 (active)"},
      {"smiles": "O=C(O)C(c1ccccc1)C1(O)CCCCC1", "note": "(configuration not stated)", "cell count": 1390, "z-score": "0.43 (inactive)"},
      {"smiles": "O=c1c2cc(-c3ccccc3)sc2nc2n1N=C(c1cccs1)CS2", "cell count": 940, "z-score": "0.28 (inactive)"},
      {"smiles": "O=C(CSc1ccc(-c2ccccc2)nn1)NCC1CCCO1", "note": "(configuration not stated)", "cell count": 1230, "z-score": "3.02 (active)"},
      {"smiles": "O=C(NNC(=S)NC(=O)c1cn(-c2ccccc2)nc1-c1ccccc1)c1ccncc1", "cell count": 1140, "z-score": "-0.61 (inactive)"},
      {"smiles": "Cc1ccc(NNC(=O)C2CCC2)cc1C", "cell count": 1450, "z-score": "-0.26 (inactive)"},
      {"smiles": "CCn1c(Cc2cccs2)nnc1SCC(=O)c1ccc(C)cc1", "cell count": 827, "z-score": "-1.87 (inactive)"},
      {"smiles": "Cc1cc2nc3c(=O)n(Cc4ccccc4)c(=O)[nH]c3nc2cc1N", "cell count": 1490, "z-score": "12.1 (active)"},
      {"smiles": "CCOc1cc2c(cc1OCC)C(C(=O)O)C(c1ccc(OC)c(O)c1)N(C)C2=O", "note": "(configuration not stated)", "cell count": 1550, "z-score": "0.1 (inactive)"},
      {"smiles": "COc1ccc(F)cc1S(=O)(=O)N1CCCCC1", "cell count": 1090, "z-score": "0.19 (inactive)"},
      {"smiles": "COC(=O)c1sccc1NC(=O)c1csc2c1CCCC2", "cell count": 1260, "z-score": "-0.75 (inactive)"},
      {"smiles": "COc1cc(/C=N/Nc2nc3ccccc3s2)ccc1O", "cell count": 924, "z-score": "-0.19 (inactive)"},
      {"smiles": "COCc1cc(=O)oc2cc(NS(=O)(=O)c3ccc(C)cc3)ccc12", "cell count": 1024, "z-score": "0.12 (inactive)"},
      {"smiles": "O=C(CN1C(=O)CC(c2ccccc2)S(=O)(=O)c2ccccc21)NC1CCCC1", "note": "(configuration not stated)", "cell count": 1220, "z-score": "-1.1 (inactive)"},
      {"smiles": "CN1CCN(c2ccc(S(=O)(=O)N3CCOCC3)cc2NC(=O)CCc2ccccc2)CC1", "cell count": 1040, "z-score": "0.32 (inactive)"},
      {"smiles": "Cc1ccc(OCC(=O)c2cc(C)n(Cc3ccco3)c2C)c([N+](=O)[O-])n1", "cell count": 717, "z-score": "0.32 (inactive)"},
      {"smiles": "N/C(=N/O)c1cccn1Cc1ccccc1[N+](=O)[O-]", "cell count": 1470, "z-score": "0.02 (inactive)"},
      {"smiles": "Cc1cc(C)c(NC(=O)CN2C(=O)NC(Cc3ccccc3)C2=O)c(C)c1", "note": "(configuration not stated)", "cell count": 1480, "z-score": "0.2 (inactive)"},
      {"smiles": "Cc1ccnc(NC(=O)CCCOc2ccccc2)c1", "cell count": 1410, "z-score": "-0.12 (inactive)"},
      {"smiles": "CCC(C)N(C)C1CCN(C(=S)Nc2ccc(OC)cc2)CC1", "note": "(configuration not stated)", "cell count": 1120, "z-score": "0.62 (inactive)"},
      {"smiles": "CCn1c2ccccc2c2cc(NC(=O)Nc3ccc([N+](=O)[O-])cc3C)ccc21", "cell count": 1070, "z-score": "-0.69 (inactive)"},
      {"smiles": "Cc1ccc(SC(C)C(=O)NCc2ccc(F)cc2)cc1", "note": "(configuration not stated)", "cell count": 1600, "z-score": "0.03 (inactive)"},
      {"smiles": "Nc1nnc(SCn2nnc3ccccc3c2=O)s1", "cell count": 1620, "z-score": "0.07 (inactive)"},
      {"smiles": "Cc1nn(-c2ccccc2)c(Cl)c1C(=O)Nc1ccccc1", "cell count": 1480, "z-score": "-0.05 (inactive)"},
      {"smiles": "CCN(CC)CCNCC(=O)Nc1ccc(Oc2ccccc2)cc1", "cell count": 919, "z-score": "-0.39 (inactive)"},
      {"smiles": "CN1CCN(C(=O)/C(=C\\c2ccc3c(c2)OCO3)NC(=O)c2cccs2)CC1", "cell count": 1300, "z-score": "0.04 (inactive)"},
      {"smiles": "O=C1CCCCC(=O)c2ccccc2N1", "cell count": 1400, "z-score": "0.07 (inactive)"},
      {"smiles": "Cn1c(SCC(=O)c2ccc(F)cc2)nnc1-c1ccccn1", "cell count": 1430, "z-score": "-0.19 (inactive)"}
    ]}
  ]
}
